This passage reports outcome and AC50 results from PubChem BioAssay (EPA / NIEHS).

Each structure is given as a SMILES string. Results filed as inconclusive are left out. Activity calls are given as the source filed them. Rule for the calls, unless noted: active = hit-call score of the fitted dose curve at least 0.9, where 1 is the maximum; inactive = score below 0.9.

Experiment [1] has as its target human Peroxisome Proliferator-activated Receptor alpha (PPARa), PPARA (gene 5465) (UniProt Q07869). The experiment in a line: ATG_PPARa_TRANS: Attagene TRANS-FACTORIAL HepG2 Assay for human Peroxisome Proliferator-activated Receptor alpha (PPARa) (AID 2283001; active = hit-call score of the fitted dose curve at least 0.9, where 1 is the maximum). The gist of the method:
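Reporter transcripts quantified by RT-PCR plus capillary electrophoresis after 24 h treatment, fitted upward relative to DMSO. Cells: human HepG2 transiently carrying multiple GAL4-UAS reporter units driven by NR-Gal4 chimeras.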

Experiment [2] addresses human Peroxisome Proliferator-activated Receptor delta (PPARd), PPARD (gene 5467) (UniProt Q03181). Kind of experiment: ATG_PPARd_TRANS: Attagene TRANS-FACTORIAL HepG2 Assay for human Peroxisome Proliferator-activated Receptor delta (PPARd) (AID 2283002; active = hit-call score of the fitted dose curve at least 0.9, where 1 is the maximum). The method in brief:
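Read-out is induced reporter mRNA, quantified by RT-PCR with fluorescent labelling and capillary electrophoresis after 24 h dosing. Cells are HepG2 transiently carrying multiple GAL4-UAS reporter units driven by exogenous NR-GAL4 chimeras; DMSO serves as baseline.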

Read-out in experiment [3]: Intercellular Adhesion Molecule 1 (ICAM1), ICAM1 (gene 3383)
The experiment in a line: BSK_3C_ICAM1: BioMAP Diversity Plus: 3C Assay for Intercellular Adhesion Molecule 1 (ICAM1) Biomarker Activity (AID 2283003). The note with it: primary human endothelial cells (HUVEC); actives raise or lower the signal. The gist of the method:
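Chemicals are dosed onto primary human umbilical vein endothelium (3C system). After 24 h, ICAM-1 is measured by ELISA, and responses are fitted bidirectionally relative to DMSO.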

Experiment [4] has as its target Peroxisome proliferator-activated receptor gamma (Homo sapiens) (UniProt P37231). Kind of experiment: ATG_PPARg_TRANS: Attagene TRANS-FACTORIAL HepG2 Assay for human Peroxisome Proliferator-activated Receptor-gamma (PPARg) (AID 2283007; active = hit-call score of the fitted dose curve at least 0.9, where 1 is the maximum). The gist of the method:
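Multiplexed reporter transcription units in HepG2, 24 h dosing, reporter transcripts quantified by fluorescent RT-PCR and capillary electrophoresis. Increase over DMSO scored.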

In experiment [5] the target is Nuclear receptor subfamily 1 group I member 2 (Homo sapiens) (UniProt O75469). The experiment in a line: ATG_PXR_TRANS: Attagene TRANS-FACTORIAL HepG2 Assay for human Pregnane X Receptor (PXR) (AID 2283008; active = hit-call score of the fitted dose curve at least 0.9, where 1 is the maximum). The method in brief: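 Transient HepG2 transfectants carrying multiplexed reporter transcription units; PXR activity read through a Gal4 chimera. 24 h exposure. RT-PCR/CE fluorescence; upward curve fit referenced to DMSO.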

Experiment [6] deals with Retinoic acid receptor RXR-alpha (Homo sapiens) (UniProt P19793). The experiment in a line: ATG_RXRa_TRANS: Attagene TRANS-FACTORIAL HepG2 Assay for human Retinoid X Receptor alpha (RXRa) (AID 2283012; active = hit-call score of the fitted dose curve at least 0.9, where 1 is the maximum). The gist of the method: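 Measures exogenous chimeric NR-GAL4 activity in transfected HepG2 liver cells after 24 h of dosing. Induced reporter mRNA was detected by RT-PCR with capillary electrophoresis, and gain of signal was analysed against DMSO.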

Read-out in experiment [7]: E-selectin (Homo sapiens) (UniProt P16581)
Kind of experiment: BSK_3C_Eselectin: BioMAP Diversity Plus: 3C Assay for Eselectin Biomarker Activity (AID 2283015).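 For outcome: cell surface E-selectin protein quantified by ELISA 24 h after dosing.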 As to conditions: primary human endothelial cells (HUVEC); actives raise or lower the signal. The method in brief: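 ELISA read-out of E-selectin on endothelial monolayers after 24 h chemical treatment. Human umbilical vein primary cells served as the system, with DMSO defining baseline activity for bidirectional fitting.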

Read-out in experiment [8]: Interleukin-1 alpha (IL1a), IL1A (gene 3552)
Kind of experiment: BSK_BE3C_IL1a: BioMAP Diversity Plus: BE3C Assay for Interleukin-1 alpha (IL1a) Biomarker Activity (AID 2283016). As to conditions: primary human bronchial epithelial cells; actives raise or lower the signal. The method in brief: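 Signal from IL-1a ELISA, taken 24 h after chemical dosing of human bronchial epithelial cells, is compared with DMSO as baseline using bidirectional curve fitting.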

Read-out in experiment [9]: Monocyte Chemoattractant Protein-1 (MCP1), CCL2 (gene 6347)
The experiment in a line: BSK_3C_MCP1: BioMAP Diversity Plus: 3C Assay for Monocyte Chemoattractant Protein-1 (MCP1) Biomarker Activity (AID 2283017). As to conditions: primary human endothelial cells (HUVEC); actives raise or lower the signal. The method in brief: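 ELISA read-out of MCP-1 from human umbilical vein endothelial cell cultures harvested 24 h post-dosing. Gain or loss of signal was fitted relative to DMSO.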

Read-out in experiment [10]: Monocyte Chemoattractant Protein-1 (MCP1), CCL2 (gene 6347)
Kind of experiment: BSK_4H_MCP1: BioMAP Diversity Plus: 4H Assay for Monocyte Chemoattractant Protein-1 (MCP1) Biomarker Activity (AID 2283018). As to conditions: primary human endothelial cells (HUVEC); actives raise or lower the signal. The method in brief: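 Endothelial cells from umbilical vein were treated with test chemical, then after 24 h MCP-1 levels were quantified by ELISA; endpoint values came from bidirectional fitting with DMSO as baseline of activity.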

Read-out in experiment [11]: Human Leukocyte Antigen - DR isotype (HLADR), HLA-DRA (gene 3122)
The experiment in a line: BSK_3C_HLADR: BioMAP Diversity Plus: 3C Assay for Human Leukocyte Antigen - DR isotype (HLADR) Biomarker Activity (AID 2283019). The note with it: primary human endothelial cells (HUVEC); actives raise or lower the signal. The method in brief: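 ELISA readout of surface HLA-DR on human umbilical vein endothelium, taken 24 h after chemical treatment. Gain- and loss-of-signal were both fitted relative to DMSO.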

Read-out in experiment [12]: Interleukin-8 (IL8), CXCL8 (gene 3576)
Kind of experiment: BSK_3C_IL8: BioMAP Diversity Plus: 3C Assay for Interleukin-8 (IL8) Biomarker Activity (AID 2283020). The note with it: primary human endothelial cells (HUVEC); actives raise or lower the signal. The method in brief: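 Endothelial primary cells of human umbilical vein origin are dosed with chemical; after 24 h the IL-8 biomarker is measured by ELISA, and concentration–response is fitted in both directions versus DMSO.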

Read-out in experiment [13]: Monokine induced gamma interferon (MIG), CXCL9 (gene 4283)
The experiment in a line: BSK_3C_MIG: BioMAP Diversity Plus: 3C Assay for Monokine induced gamma interferon (MIG) Biomarker Activity (AID 2283021).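 For AC50: MIG protein level measured by immunoassay in the treated endothelial cultures.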 The note with it: primary human endothelial cells (HUVEC); actives raise or lower the signal. The gist of the method: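 Endothelial primary cells (human umbilical vein) are dosed with test chemical in the 3C system. MIG levels are measured by ELISA at 24 h and fitted in both directions relative to DMSO.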

The target of experiment [14] is human Retinoic Acid Receptor beta (RARb), RARB (gene 5915) (UniProt P10826). Kind of experiment: ATG_RARb_TRANS: Attagene TRANS-FACTORIAL HepG2 Assay for human Retinoic Acid Receptor beta (AID 2283004; active = hit-call score of the fitted dose curve at least 0.9, where 1 is the maximum). The gist of the method:
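Transient transfection of HepG2 with multiple reporter units → chemical dosing, 24 h → total RNA isolation → RT with oligo(dT) → reporter-specific PCR, 6-FAM primer extension, HpaI digest → capillary electrophoresis. Positive direction vs DMSO control.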

Experiment [15] deals with Retinoic acid receptor alpha (Homo sapiens) (UniProt P10276). Kind of experiment: ATG_RARa_TRANS: Attagene TRANS-FACTORIAL HepG2 Assay for human Retinoic Acid Receptor alpha (RARa) (AID 2283005; active = hit-call score of the fitted dose curve at least 0.9, where 1 is the maximum). The method in brief: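 Reporter transcripts, measured by RT-PCR with fluorescent labeling and capillary electrophoresis after 24 h dosing, reflect activity of an exogenous human RARa–GAL4 fusion in transiently transfected HepG2. Fitted for increase relative to DMSO.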

The target in experiment [16] is human Retinoic Acid Receptor gamma (RARg), RARG (gene 5916) (UniProt P13631). Kind of experiment: ATG_RARg_TRANS: Attagene TRANS-FACTORIAL HepG2 Assay for human Retinoic Acid Receptor gamma (RARg) (AID 2283009; active = hit-call score of the fitted dose curve at least 0.9, where 1 is the maximum). The method in brief:
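TRANS format measured activity of exogenous NR-GAL4 fusion (RARg) in transfected HepG2 liver cells after 24 h dosing. Induced reporter RNA was detected by RT-PCR/capillary electrophoresis fluorescence, analysed in the positive direction against DMSO.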

For experiment [17], the target named is human Thyroid Receptor alpha (THRa1), THRA (gene 7067) (UniProt P10827). The experiment in a line: ATG_THRa1_TRANS: Attagene TRANS-FACTORIAL HepG2 Assay for human Thyroid Receptor alpha (THRa1) (AID 2283014; active = hit-call score of the fitted dose curve at least 0.9, where 1 is the maximum). The gist of the method: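 Reporter transcript induction, read by capillary electrophoresis of 6-FAM-labelled RT-PCR products, reflects activity of a transfected THRa1-Gal4 fusion in HepG2 liver cells. Cells were dosed for 24 h; activity was fitted in the positive direction against DMSO.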

Experiment [18] deals with human RAR-related Orphan Receptor beta (RORb), RORB (gene 6096) (UniProt Q92753). Kind of experiment: ATG_RORb_TRANS: Attagene TRANS-FACTORIAL HepG2 Assay for human RAR-related Orphan Receptor beta (RORb) (AID 2283010; active = hit-call score of the fitted dose curve at least 0.9, where 1 is the maximum). The gist of the method: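 Transfect HepG2 with multiple GAL4-UAS reporter transcription units; dose chemicals for 24 h; isolate RNA, reverse-transcribe and PCR-amplify reporter sequences; label, digest and resolve fragments by capillary electrophoresis; fit increases relative to DMSO.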

The target of experiment [19] is human Retinoid X Receptor beta (RXRb), RXRB (gene 6257) (UniProt P28702). Kind of experiment: ATG_RXRb_TRANS: Attagene TRANS-FACTORIAL HepG2 Assay for human Retinoid X Receptor beta (RXRb) (AID 2283013; active = hit-call score of the fitted dose curve at least 0.9, where 1 is the maximum). The method in brief: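 Chimeric receptor-Gal4 activity was assessed in transiently transfected human HepG2 cells after 24 h exposure. Transcripts from GAL4-UAS reporters were quantified by fluorescent RT-PCR and capillary electrophoresis, with DMSO as negative control and baseline.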

Experiment [20] is described as follows: BSK_3C_Proliferation: Cell Proliferation Assessment in the BioMAP Diversity Plus: 3C Assay (AID 2283006).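 Note: potency may reflect either rise or fall in cell number versus DMSO.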 As to conditions: primary human endothelial cells (HUVEC). The method in brief: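 Cells (human umbilical vein endothelial, sub-confluent) receive test chemical; after 48 h they are fixed in 10% trichloroacetic acid, stained with 0.1% SRB and read at 560 nm. Activity is referenced to DMSO, fitting increases and decreases.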

Sequence of Peroxisome proliferator-activated receptor gamma (Homo sapiens) (P37231 whole entry, looked up): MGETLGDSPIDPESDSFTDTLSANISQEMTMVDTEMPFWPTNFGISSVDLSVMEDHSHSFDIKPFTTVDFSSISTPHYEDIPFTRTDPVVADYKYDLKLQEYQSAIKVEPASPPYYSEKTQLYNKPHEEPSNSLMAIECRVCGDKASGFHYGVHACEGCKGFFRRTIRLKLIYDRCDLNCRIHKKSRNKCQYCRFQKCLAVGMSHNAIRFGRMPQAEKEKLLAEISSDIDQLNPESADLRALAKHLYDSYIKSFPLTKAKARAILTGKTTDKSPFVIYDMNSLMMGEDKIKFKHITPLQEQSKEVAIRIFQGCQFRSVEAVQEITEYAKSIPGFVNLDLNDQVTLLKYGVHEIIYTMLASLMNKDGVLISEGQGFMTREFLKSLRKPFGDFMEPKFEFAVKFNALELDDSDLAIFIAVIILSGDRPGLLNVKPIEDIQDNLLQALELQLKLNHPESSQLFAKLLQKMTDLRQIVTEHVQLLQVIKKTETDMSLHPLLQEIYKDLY
Sequence of E-selectin (Homo sapiens) (P16581 whole entry, looked up): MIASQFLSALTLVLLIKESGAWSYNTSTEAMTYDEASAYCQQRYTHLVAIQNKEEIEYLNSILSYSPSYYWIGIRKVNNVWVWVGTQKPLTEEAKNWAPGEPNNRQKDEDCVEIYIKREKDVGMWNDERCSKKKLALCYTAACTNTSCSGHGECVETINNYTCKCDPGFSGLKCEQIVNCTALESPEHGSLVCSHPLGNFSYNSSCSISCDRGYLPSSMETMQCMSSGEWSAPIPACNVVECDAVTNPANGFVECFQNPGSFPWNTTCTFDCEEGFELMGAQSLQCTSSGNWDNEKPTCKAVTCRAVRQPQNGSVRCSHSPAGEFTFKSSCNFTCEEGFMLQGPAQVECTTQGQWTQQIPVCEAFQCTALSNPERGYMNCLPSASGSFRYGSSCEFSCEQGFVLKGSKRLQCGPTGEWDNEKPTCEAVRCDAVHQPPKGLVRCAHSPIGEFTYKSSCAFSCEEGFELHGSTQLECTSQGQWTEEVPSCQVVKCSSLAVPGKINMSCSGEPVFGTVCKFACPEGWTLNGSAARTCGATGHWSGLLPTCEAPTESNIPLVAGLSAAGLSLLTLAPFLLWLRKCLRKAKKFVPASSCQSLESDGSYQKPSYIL
Sequence of human Peroxisome Proliferator-activated Receptor alpha (PPARa), PPARA (gene 5465) (Q07869 whole entry, looked up, the tested form may be a part): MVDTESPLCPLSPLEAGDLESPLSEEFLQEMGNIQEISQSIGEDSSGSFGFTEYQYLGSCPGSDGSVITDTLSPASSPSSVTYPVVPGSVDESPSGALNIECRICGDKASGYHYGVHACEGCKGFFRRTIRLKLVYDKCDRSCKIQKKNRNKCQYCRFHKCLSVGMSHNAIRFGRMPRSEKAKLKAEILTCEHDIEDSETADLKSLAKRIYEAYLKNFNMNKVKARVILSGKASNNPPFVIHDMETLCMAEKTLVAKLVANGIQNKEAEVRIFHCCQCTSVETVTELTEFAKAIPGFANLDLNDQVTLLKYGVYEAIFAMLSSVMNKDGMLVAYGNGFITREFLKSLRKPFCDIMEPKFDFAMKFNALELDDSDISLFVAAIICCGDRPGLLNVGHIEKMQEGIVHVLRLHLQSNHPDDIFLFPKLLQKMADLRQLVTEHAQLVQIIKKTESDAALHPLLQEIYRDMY
Sequence of Nuclear receptor subfamily 1 group I member 2 (Homo sapiens) (O75469 whole entry, looked up, the tested form may be a part): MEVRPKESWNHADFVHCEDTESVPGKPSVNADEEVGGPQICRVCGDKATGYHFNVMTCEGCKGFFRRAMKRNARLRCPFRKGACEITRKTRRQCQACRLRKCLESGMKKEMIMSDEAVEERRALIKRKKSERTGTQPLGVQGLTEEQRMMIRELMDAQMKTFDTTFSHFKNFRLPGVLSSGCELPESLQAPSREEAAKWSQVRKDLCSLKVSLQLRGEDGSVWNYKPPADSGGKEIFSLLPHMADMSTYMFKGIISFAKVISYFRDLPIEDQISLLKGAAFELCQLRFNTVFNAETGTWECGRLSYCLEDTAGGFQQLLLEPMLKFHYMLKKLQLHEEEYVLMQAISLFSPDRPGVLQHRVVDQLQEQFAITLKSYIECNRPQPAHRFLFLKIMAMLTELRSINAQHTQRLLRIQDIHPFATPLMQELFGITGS
Sequence of Retinoic acid receptor RXR-alpha (Homo sapiens) (P19793 whole entry, looked up, the tested form may be a part): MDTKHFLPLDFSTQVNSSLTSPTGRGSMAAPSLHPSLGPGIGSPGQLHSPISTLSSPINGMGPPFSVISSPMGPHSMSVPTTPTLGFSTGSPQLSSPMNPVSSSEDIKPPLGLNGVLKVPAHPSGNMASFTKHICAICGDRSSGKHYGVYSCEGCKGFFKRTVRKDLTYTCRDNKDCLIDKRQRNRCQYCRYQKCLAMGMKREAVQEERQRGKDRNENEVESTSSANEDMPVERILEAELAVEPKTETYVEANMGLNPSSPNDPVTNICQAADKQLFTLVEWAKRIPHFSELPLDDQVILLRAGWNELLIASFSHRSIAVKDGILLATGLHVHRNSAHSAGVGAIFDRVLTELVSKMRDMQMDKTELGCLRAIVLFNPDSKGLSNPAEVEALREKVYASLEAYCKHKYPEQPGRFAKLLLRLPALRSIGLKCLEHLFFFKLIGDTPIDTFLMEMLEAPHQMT
Sequence of human Peroxisome Proliferator-activated Receptor delta (PPARd), PPARD (gene 5467) (Q03181 whole entry, looked up, the tested form may be a part): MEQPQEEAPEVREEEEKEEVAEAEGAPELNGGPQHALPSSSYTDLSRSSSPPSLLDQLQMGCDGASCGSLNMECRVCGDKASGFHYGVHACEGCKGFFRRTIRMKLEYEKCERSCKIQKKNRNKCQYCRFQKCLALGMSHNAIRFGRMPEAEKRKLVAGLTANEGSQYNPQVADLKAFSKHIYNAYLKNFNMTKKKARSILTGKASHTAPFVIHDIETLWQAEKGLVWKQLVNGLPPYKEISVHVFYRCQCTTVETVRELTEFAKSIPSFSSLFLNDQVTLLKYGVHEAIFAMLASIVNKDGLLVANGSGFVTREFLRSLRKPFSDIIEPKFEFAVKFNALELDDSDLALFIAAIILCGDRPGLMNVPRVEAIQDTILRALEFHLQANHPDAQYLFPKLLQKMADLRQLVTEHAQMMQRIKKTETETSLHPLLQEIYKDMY
Sequence of human Thyroid Receptor alpha (THRa1), THRA (gene 7067) (P10827 whole entry, looked up, the tested form may be a part): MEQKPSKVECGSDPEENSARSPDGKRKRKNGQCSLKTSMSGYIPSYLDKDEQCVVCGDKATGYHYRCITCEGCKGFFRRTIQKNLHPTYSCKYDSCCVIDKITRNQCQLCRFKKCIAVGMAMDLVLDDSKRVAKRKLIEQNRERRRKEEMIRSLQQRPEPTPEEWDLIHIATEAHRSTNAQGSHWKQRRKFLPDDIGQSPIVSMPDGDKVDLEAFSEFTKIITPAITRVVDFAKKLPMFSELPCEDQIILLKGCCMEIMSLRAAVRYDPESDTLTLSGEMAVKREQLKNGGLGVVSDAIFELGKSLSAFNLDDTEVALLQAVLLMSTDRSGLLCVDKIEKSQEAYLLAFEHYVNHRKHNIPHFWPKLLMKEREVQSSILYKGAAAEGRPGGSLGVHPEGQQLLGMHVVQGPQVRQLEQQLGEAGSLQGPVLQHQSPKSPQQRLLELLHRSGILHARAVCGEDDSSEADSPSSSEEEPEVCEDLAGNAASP
Sequence of human Retinoid X Receptor beta (RXRb), RXRB (gene 6257) (P28702 whole entry, looked up, the tested form may be a part): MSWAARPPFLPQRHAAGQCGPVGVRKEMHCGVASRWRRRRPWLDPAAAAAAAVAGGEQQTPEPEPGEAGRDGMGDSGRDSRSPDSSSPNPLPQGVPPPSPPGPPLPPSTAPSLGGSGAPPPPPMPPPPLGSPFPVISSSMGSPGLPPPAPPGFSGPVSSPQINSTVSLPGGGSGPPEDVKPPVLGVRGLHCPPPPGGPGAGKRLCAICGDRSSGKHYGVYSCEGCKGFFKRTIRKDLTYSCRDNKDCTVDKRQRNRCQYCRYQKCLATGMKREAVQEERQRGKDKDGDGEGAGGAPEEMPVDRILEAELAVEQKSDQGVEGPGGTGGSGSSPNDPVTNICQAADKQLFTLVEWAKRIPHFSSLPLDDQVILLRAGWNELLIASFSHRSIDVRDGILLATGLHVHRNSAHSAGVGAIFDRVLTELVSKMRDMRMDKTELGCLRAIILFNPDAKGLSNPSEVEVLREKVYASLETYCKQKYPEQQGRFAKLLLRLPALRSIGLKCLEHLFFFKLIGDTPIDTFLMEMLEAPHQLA
Sequence of Retinoic acid receptor alpha (Homo sapiens) (P10276 whole entry, looked up, the tested form may be a part): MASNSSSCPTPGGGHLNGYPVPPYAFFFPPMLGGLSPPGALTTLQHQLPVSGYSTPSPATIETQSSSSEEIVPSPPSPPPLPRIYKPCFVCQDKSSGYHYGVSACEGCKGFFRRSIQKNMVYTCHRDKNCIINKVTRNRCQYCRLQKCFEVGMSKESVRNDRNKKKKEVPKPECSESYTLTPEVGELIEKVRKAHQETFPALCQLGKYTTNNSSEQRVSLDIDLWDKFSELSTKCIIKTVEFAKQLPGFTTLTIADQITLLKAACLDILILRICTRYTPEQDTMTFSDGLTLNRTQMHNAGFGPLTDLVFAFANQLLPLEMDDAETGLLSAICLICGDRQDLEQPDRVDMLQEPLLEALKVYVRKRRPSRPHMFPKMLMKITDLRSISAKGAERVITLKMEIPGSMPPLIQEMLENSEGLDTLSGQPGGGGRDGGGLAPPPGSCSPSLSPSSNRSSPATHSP
Sequence of human RAR-related Orphan Receptor beta (RORb), RORB (gene 6096) (Q92753 whole entry, looked up, the tested form may be a part): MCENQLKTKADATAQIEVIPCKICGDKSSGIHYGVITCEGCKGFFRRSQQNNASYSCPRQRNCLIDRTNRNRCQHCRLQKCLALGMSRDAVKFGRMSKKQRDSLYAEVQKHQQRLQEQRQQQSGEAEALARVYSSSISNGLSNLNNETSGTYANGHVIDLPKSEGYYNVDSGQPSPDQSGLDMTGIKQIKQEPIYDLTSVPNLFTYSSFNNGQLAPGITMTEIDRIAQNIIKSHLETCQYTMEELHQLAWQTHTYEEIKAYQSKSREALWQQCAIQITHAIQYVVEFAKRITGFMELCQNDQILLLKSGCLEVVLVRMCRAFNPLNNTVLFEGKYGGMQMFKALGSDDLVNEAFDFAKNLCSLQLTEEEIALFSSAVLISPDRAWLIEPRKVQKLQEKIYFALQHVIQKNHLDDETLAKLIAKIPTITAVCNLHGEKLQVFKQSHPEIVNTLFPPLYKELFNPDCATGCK

`CC(C)(O)c1cnn2c(-c3ccc(F)c(-c4c(F)cccc4C#N)c3)cnc2n1`: the outcome in experiment [1], in [2], in experiment [3], in experiment [4], in experiment [6] and in experiment [7] was inactive. Moreover, the result in experiment [10] and in experiment [13] was inactive. Besides, the AC50 in [5] was 0.0774 µM (active); in [8] it was 31.6 µM (active); in [9], 26.4 µM (active); in experiment [11], 30.4 µM (active); in [12] it was 20 µM (active).

In the case of `CCOC(=O)[C@]1(c2ccccc2)Oc2ccccc2[C@@H]1N`, the molecule was called inactive in experiment [1], in experiment [3], in experiment [14], in [15], in [4] and in experiment [16]. Further, the outcome in experiment [17], in [7], in experiment [8], in experiment [10] and in experiment [13] was inactive. Also, the AC50 in experiment [5] was 11 µM (active); in [9] it was 13.4 µM (active); in experiment [11], 27.6 µM (active); in [12] it was 20 µM (active).

On to `ClC1=C(Cl)[C@]2(Cl)[C@H]3[C@H]([C@@H]4C=C[C@H]3C4)[C@@]1(Cl)C2(Cl)Cl`, for which the result in [1], in experiment [2], in [4], in experiment [18], in [6] and in experiment [17] was inactive. The outcome in [8] was inactive. The AC50 is 35 µM (active) in experiment [3]; 9.08 µM (active) in experiment [5]; 10.4 µM (active) in experiment [19]; 30.9 µM (active) in [7]; 32.2 µM (active) in [9]; 24.2 µM (active) in [10]. Moreover, the results for the AC50 in [11], in experiment [12] and in [13] were 24.9 µM (active), 28.8 µM (active) and 37.3 µM (active), respectively.

For `CN(C)c1ccc(C(=O)c2ccc(N(C)C)cc2)cc1`, the molecule was classed as inactive in experiment [1], in [3], in experiment [5], in [19], in experiment [7] and in [8]. The result in experiment [10] and in [13] was inactive. The concentration at half-maximal activity (AC50) in experiment [20] is 1.68 µM (active); in experiment [4] it was 6.44 µM (active); in [9], 2.3 µM (active); in experiment [11] it was 20 µM (active); in experiment [12], 2.55 µM (active).
